# Compound activity (PubChem)
# HP1b binding inh: blocks HP1-beta chromodomain binding to methylated histone tails | P83916 | AlphaScreen HP1-beta / biotin-H3K9me3 peptide binding | Potency, µM (top dose mostly 114 µM), for inactives: at the top dose activity change, negative = inhibition, actives largely listed as inhibitors | 390,000 tested, 0.56% active; note: potency is the fitted concentration of half-maximal effect; nearly all actives have a fitted effect of over 70% in size
#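 Compound inhibition of the preformed complex between 50 nM HP1-beta and 50 nM biotinylated H3K9me3 peptide was read by AlphaScreen. Buffer was PBS pH 7.4 with 0.01% Tween-20. Incubations ran 30 min at room temperature, with 10 ug/mL donor/acceptor beads.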
# G9a inh: G9a (human) methyltransferase inhibition. Q96KQ7. G9a H3K9 monomethylation, AlphaScreen, 2 h. Potency, µM (series often up to 102 µM), without a hit: at the highest dose activity, negative = inhibition, most hits filed as inhibitors. 350,000 tested, 8.8% active. AID 504332; note: potency is the fitted concentration of half-maximal effect; % is set by controls: 0 for no effect and ±100 for the full control effect; nearly all actives have a fitted effect of over 75% in size
#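 Using a bead-based AlphaScreen, monomethylated H3K9 product from 2 h room-temperature reactions (G9a 20 nM, peptide 500 nM, SAM 20 uM) was detected with 0.5 ug/mL rabbit anti-H3K9me1 antibody.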
# PI5P4K alpha inh: blocks human PI5P4K alpha kinase activity | P48426 | max response, % | 330,000 tested, 1.2% active | PI5P4Kalpha enzyme, ADP-Glo luminescence, 60 min; hits give low values | AID 652105; active = max response of -50% or lower; inconclusive = between -30% and -50%; inactive = -30% or higher; note: value at the top dose of about 77 µM; % is set by controls: 0 for no effect and ±100 for the full control effect
#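 Quantitative HTS of the MLSMR library against PI5P4Kalpha with substrate. ATP added last at 5 microM final; room temperature, 60 minutes. Remaining ATP depleted, ADP converted and read as luminescence.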
# L3MBTL1 block: inhibitors of human L3MBTL1. 230,000 tested, 0.66% active. Q9Y468. AlphaScreen L3MBTL1–H3K9me1 peptide binding. AID 485360. Potency, µM (series often up to 57.1 µM), for the others: at the highest dose activity, negative = inhibition, most hits filed as inhibitors; note: potency is the fitted concentration of half-maximal effect; % is set by controls: 0 for no effect and ±100 for the full control effect; nearly all actives have a fitted effect of over 60% in size
# Target sequence (Q9Y468 whole entry, looked up): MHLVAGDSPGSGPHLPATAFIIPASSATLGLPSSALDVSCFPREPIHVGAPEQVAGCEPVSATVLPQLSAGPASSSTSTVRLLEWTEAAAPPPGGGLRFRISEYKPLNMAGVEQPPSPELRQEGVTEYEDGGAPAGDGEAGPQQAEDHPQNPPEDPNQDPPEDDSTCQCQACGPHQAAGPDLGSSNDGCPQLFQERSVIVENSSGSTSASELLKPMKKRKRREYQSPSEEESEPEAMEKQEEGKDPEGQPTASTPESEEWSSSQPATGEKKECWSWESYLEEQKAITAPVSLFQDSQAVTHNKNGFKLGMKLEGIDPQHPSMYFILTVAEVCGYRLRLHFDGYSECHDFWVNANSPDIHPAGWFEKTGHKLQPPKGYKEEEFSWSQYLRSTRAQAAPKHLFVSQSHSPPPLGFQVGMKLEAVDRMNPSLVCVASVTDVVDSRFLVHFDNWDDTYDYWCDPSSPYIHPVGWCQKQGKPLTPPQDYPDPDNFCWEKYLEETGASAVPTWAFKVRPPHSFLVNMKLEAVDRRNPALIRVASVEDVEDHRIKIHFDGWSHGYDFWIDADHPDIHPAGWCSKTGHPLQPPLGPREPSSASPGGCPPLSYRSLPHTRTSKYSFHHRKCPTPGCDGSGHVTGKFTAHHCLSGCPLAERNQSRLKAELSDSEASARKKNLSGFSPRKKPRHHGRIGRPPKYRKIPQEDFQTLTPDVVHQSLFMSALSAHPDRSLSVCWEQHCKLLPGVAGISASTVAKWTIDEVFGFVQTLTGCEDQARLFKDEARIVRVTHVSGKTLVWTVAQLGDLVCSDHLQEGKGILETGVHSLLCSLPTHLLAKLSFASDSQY
#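 L3MBTL1 (50 nM) pre-complexed 30 min with biotinylated H3(1-15)K9me1 peptide (75 nM), then compounds added for 30 min at room temperature; AlphaScreen streptavidin donor/nickel chelate acceptor beads (10 ug/mL final) read after 30 min dark incubation.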
# JMJD2A Tudor: inhibitors of human JMJD2A Tudor domain; O75164; AlphaScreen JMJD2A-Tudor / H3K4me3 peptide binding; Potency, µM (titrated, usually from 114 µM), without a hit: at the top dose activity change, negative = inhibition, most hits filed as inhibitors; 390,000 tested, 4.4% active; AID 504339; note: potency is the fitted concentration of half-maximal effect; % is set by controls: 0 for no effect and ±100 for the full control effect; nearly all actives have a fitted effect of over 50% in size
# BAZ2B block: blocks human BAZ2B; Q9UIF8; AlphaScreen BAZ2B-H3K14Ac peptide displacement; Potency, µM (series often up to 114 µM), for inactives: at the highest dose activity change, negative = inhibition, hits mostly inhibitors; 360,000 tested, 4.4% active; AID 504333; note: potency is the fitted concentration of half-maximal effect; % is set by controls: 0 for no effect and ±100 for the full control effect; nearly all actives have a fitted effect of over 60% in size
#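 Protein-peptide AlphaScreen: BAZ2B 50 nM, b-H3K14Ac 50 nM, 1x PBS pH 7.4 + 0.01% Tween-20. Preincubation 30 min RT; cpd 30 min RT (top 110 uM); beads 20 min RT, light-protected.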
# The depositor's hits bear a star; ? = inconclusive; / = not tested or not shown; [ ] = another dose, or the depositor's remark. Sampled rows, rich in hits. Any-hit rate of the full collection: about 11%. Unless noted, calls come from the whole dose curve; as a rule, active = well fitted inhibition curve with a large enough effect; inconclusive = small, poorly fitted or top-dose-only effect; inactive = no such curve, though single readings can be large or run the other way.
SMILES,HP1b binding inh,G9a inh,PI5P4K alpha inh,L3MBTL1 block,JMJD2A Tudor,BAZ2B block
CN1CCN(C(=O)c2cc([N+](=O)[O-])ccc2Cl)CC1,38%,50µM*,1,0%,-16%,-1%
CC(=O)c1ccc2c(c1)C1C=CCC1C(c1cc3c(cc1Br)OCO3)N2 (stereo not given),10%,25%[2.33 µM],-7,?,-31%,-32%
CC1(C)CC(C)(c2ccc(O)cc2O)N(c2ccc3ccccc3c2)C(=S)N1 (stereo not given),-33%,?,-19,-20%,?,45µM*
O=C(Cn1cc(SCc2cccc(F)c2)c2ccccc21)N1CCCC1,30%,0%[59 µM],/,/,-13%,?
Cc1cc(C)c(NC(=O)Cn2c(=O)n(CCC(=O)NCc3ccc4c(c3)OCO4)c(=O)c3ccccc32)c(C)c1,10%,-7%[59 µM],/,/,3%,-3%
CCOCCCNC(=O)Cc1ccc(OC)c(OC)c1,47%,-3%[59 µM],3,41%[11.4 µM],-5%[57.1 µM],-4%
COc1ccc(-c2nnc3n2N=C(c2ccccc2OC)CS3)c(OC)c1,/,/,/,/,-19%,/
Cc1ccc(CCNc2nc3c(S(=O)(=O)c4ccc(C)cc4)nnn3c3ccsc23)cc1,24%,-4%[59 µM],/,/,-4%,-13%
CCCc1cnc2c(c1SCC(=O)Nc1ccc(C)c(Cl)c1)c(=O)n(C)c(=O)n2C,1%,-45%[59 µM],/,/,2%,-29%
CCOC(=O)c1c(NC(=O)COC(=O)c2nccnc2N)sc2c1CCC2,21%,1%[12.7 µM],-5,1%,-15%,8%
O=C(/C=C/c1ccccc1)Nc1cccc(S(=O)(=O)Nc2ccccc2F)c1,?,1.6µM*,-61*,-6%,45µM*,45µM*
Cc1ccc(C(OCC(C)(C)C[N+](C)(C)C)c2ccccc2)cc1 (stereo not given),17%,35%[59 µM],-2,/,22µM*,-10%
O=C(CC(c1ccccc1)c1cc(Br)ccc1O)NCC1(c2ccccc2)CCCC1 (stereo not given),-7%,-23%[59 µM],/,/,-31%,?
Cc1cc2cc(CCNC(=O)c3ccc(Br)o3)c(=O)[nH]c2cc1C,32%,18µM*,-6,-3%,-22%,-23%
COCC(=O)Nc1nnc(SCC(=O)N2CCCCC2)s1,30%,?,-2,/,1%,1%
Cc1nn(C(=O)c2cccc([N+](=O)[O-])c2C)c(C)c1S(=O)(=O)N1CCOCC1,27%[57 µM],-36%[59 µM],/,/,-1%,-4%
COc1ccc(NC(=O)c2coc(C)c2)cc1,17%,?,-3,/,-17%,-8%
COc1ccccc1C(=O)NS(=O)(=O)c1ccc(C)cc1,44%,/,3,4%,-13%,/
Cc1ccccc1NC1c2ccccc2C(=O)N1Cc1ccco1 (stereo not given),16%,45µM*,-7,/,-32%,?
Cc1cccc(-n2c(=O)c3c4c(sc3n3cnnc23)CCCC4)c1,26%,-35%[59 µM],/,/,-15%,-10%
CCN=C1NN=C(c2ccc(C)cc2)CS1,-3%,32µM*,/,-1%,-33%,-32%
COC(=O)C(NS(=O)(=O)CCl)C(C)C (stereo not given),12%,/,/,/,-12%,/
C=CCn1c(N2CCN(c3ccc(OC)cc3)CC2)nc2c1c(=O)[nH]c(=O)n2C,49%,50µM*,0,-10%,-14%,-31%
CCOC(=O)c1c(-c2ccc(C)o2)csc1NC(=S)NC(=O)N(C)C,?,?,/,0%,?,45µM*
CC(C)C(=O)NC(c1ccccc1Cl)c1c(O)ccc2ccccc12 (stereo not given),14%,6%,/,3%,-3%,7%
SMILES,HP1b binding inh,G9a inh,PI5P4K alpha inh,L3MBTL1 block,JMJD2A Tudor,BAZ2B block
CCOc1cc(S(=O)(=O)n2ccnc2)ccc1Br,9%,?,-1,-3%,-8%,-29%
COc1ccc(/C(C)=N/OCC(=O)Nc2nc3ccccc3s2)cc1OC,-11%,50µM*,5,-7%,-35%,?
O=C(O)/C=C/c1cnc2ccccc2c1,27%,50µM*,-10,2%,-13%,-15%
CCCNC(=O)N(C)C[C@@H]1Oc2ncc(Br)cc2C(=O)N([C@H](C)CO)C[C@@H]1C,/,/,0,/,/,/
S=c1[nH]nc(CN2CCCC2)n1Cc1ccccc1,11%,50µM*,-10,?,3.5µM*,-4%
O=C(NCc1ccccc1)c1ccc2c(=O)n(CC3CCCO3)c(=S)[nH]c2c1 (stereo not given),41%,-15%,3,-2%,89µM*,9%
O=C(c1cccc(Cl)c1)N1CCC(N2CCC(C(=O)N3CCOCC3)CC2)CC1,44%,/,-2,6%,-3%,3%
COc1ccc(Nc2ccnc3ccccc23)cc1,35%,-38%[59 µM],?,10%,-11%,-8%
O=C(Oc1cccc2ccccc12)c1ccco1,58%,?,/,/,16%,5%
Cc1[nH][nH]c(=O)c1C(c1ccc(-c2ccc(Cl)c(Cl)c2)o1)c1c(C)[nH][nH]c1=O,-35%,11µM*,-18,/,?,?
O=[N+]([O-])c1ccccc1N/N=C/c1c[nH]c2ccccc12,13µM*,?,12,?,11µM*,10µM*
CC(C)c1ccc(NC2CCCN(C(=O)c3ccnc(Cl)c3)C2)cc1 (stereo not given),24%,25µM*,-1,/,-32%,?
CC(C)C(C(=O)Nc1ncn[nH]1)N1C(=O)c2ccccc2C1=O (stereo not given),18%,?,-3,1%,3%,-3%
O=C(NNc1ccc(O)cc1)c1ccc(Br)cc1,?,1.6µM*,-21,?,?,?
O=C(NCc1ccc(F)cc1)C1CCCN(c2cnccn2)C1 (stereo not given),42%,9%,2,/,19%,-15%
COc1ccc(-c2nnc(SCC(=O)c3cccs3)n2-c2ccc(Cl)cc2)cc1,39%,?,-2,8%,-10%,-8%
CC1CN(c2oc(Cc3cccc4ccccc34)nc2C#N)CC(C)O1 (stereo not given),-47%,25µM*,3,-29%,?,?
CCOc1ccc(Sc2cc(C(=O)NCCc3ccc(OC)c(OC)c3)c3ccccc3n2)cc1,19%,0%[59 µM],/,/,-12%,3%
